Screening data: PubChem BioAssay, National Center for Advancing Translational Sciences (NCATS)
Tau ThT inhib: inhibitors of human tau fibril formation, thioflavin T binding. hit rate 2.1% among 270,000. Potency, µM (series often up to 57.4 µM), without a hit: at the top dose activity, negative = inhibition, actives largely listed as inhibitors. AID 1460. recombinant tau K18 P301L, heparin-induced fibrillization, ThT fluorescence. P10636; note: potency is the fitted concentration of half-maximal effect; nearly all actives have a fitted effect of over 55% in size
Target sequence (P10636 561-689 P618L limits assumed): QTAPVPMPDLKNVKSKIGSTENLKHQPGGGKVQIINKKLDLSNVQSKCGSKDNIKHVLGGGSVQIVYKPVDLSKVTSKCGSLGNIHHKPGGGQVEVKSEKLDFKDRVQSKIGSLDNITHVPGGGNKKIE
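Heparin-induced (20 uM) aggregation of recombinant human K18 P301L tau, 15 uM unlabeled with 0.24 uM labeled, pH 7 acetate buffer, 6 hr at 37 C with compound. Fibrils quantified by 30 uM ThT fluorescence after 1 hr ambient incubation.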
G9a inh: inhibitors of human histone lysine methyltransferase G9a; G9a H3K9 monomethylation, AlphaScreen, 2 h; Potency, µM (titrated, usually from 102 µM), without a hit: top-dose activity, negative = inhibition, actives largely listed as inhibitors; hit rate 8.8% among 350,000; note: potency is the fitted concentration of half-maximal effect; nearly all actives have a fitted effect of over 75% in size
Target sequence (Q96KQ7 913-1193 limits assumed): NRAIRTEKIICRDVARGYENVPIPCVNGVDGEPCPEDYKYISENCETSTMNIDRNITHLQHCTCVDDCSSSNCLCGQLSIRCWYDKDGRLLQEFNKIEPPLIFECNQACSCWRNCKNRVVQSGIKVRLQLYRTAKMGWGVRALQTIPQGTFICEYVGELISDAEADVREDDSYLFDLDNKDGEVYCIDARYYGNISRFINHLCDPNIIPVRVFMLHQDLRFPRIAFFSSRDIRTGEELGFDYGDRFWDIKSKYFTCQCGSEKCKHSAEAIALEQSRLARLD
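Compounds were preincubated with 20 nM G9a for 15 min, after which biotinylated H3K9 peptide (500 nM) and SAM (20 uM) started a 2 h room-temperature reaction. Monomethylated product was quantified by antibody-based AlphaScreen chemiluminescence.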
Sfp PPTase inh: inhibitors of Bacillus subtilis Sfp phosphopantetheinyl transferase. Potency, µM, for the others: largest response in the series, negative = inhibition, hits mostly inhibitors. AID 1490. Biochemical Sfp PPTase activity, qHTS. hit rate 3.5% among 310,000. Q9F4F7;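 note: the enzyme is Sfp with the accession as filed and its product quenches rhodamine fluorescence; potency is the fitted concentration of half-maximal effect; 0% = enzyme reaction without inhibitor and -100% = no enzyme wells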
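Step 1, compound plus 15 nM Sfp-PPTase, 15 min, room temperature. Step 2, add rhodamine-CoA (5 uM) and BHQ-2-YbbR (12.5 uM). Step 3, read 525/598 nm fluorescence at 0 and 30 min.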
Tau FP inhib: blocks human tau fibril formation measured by polarization. Potency, µM (top dose mostly 57.7 µM), for the others: top-dose activity, negative = inhibition, actives largely listed as inhibitors. hit rate 0.39% among 280,000. P10636. K18 P301L tau heparin fibrillization, Alexa594 FP, 6 h; note: potency is the fitted concentration of half-maximal effect; nearly all actives have a fitted effect of over 55% in size
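Human tau K18 […] P301L fragment, 15 uM unlabeled plus 0.24 uM Alexa 594-labeled tau (final), with compound and 20 uM heparin in 100 mM sodium acetate pH 7; 6 hr at 37 C, then Alexa 594 FP read.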
FBPA coupling cs: inhibits coupling enzyme system, counter-screen for aldolase hits; coupling enzyme system counterscreen, AmpLite Red fluorescence; activity change, negative = inhibition, % at 58.2 µM, hits read low; hit rate 0.67% among 290,000; AID 2472; in the data active = activity change below about -30%
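Coupling enzymes only (glyceraldehyde-3-phosphate) + compound, at 57.5 uM final, 10 min RT; add substrate/coupling/AmpLite Red mix, 20 min RT; fluorescence ex 525/em 598 nm. Actives flag coupling-system interference.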
Tau fluor cs: counter-screen for tau fibril formation inhibitors; tau K18 P301L (four-repeat tau fragment) Alexa594 fluorescence, heparin fibrillization; AID 1463; Potency, µM (titrated, usually from 57.7 µM), inactives show top-dose activity change, negative = decrease; hit rate 0.93% among 280,000; note: potency is the fitted concentration of half-maximal effect; nearly all actives have a fitted effect of over 55% in size
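Human K18 P301L tau (15 uM unlabeled plus 0.24 uM Alexa 594-labeled, final) in 100 mM sodium acetate pH 7 was mixed with compound and 20 uM heparin and incubated 6 hr at 37 C.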
Numbers without * were called inactive; ? = inconclusive; . = not tested or not shown; ! = repeats disagree; [ ] = remark or other dose. Hits are enriched below; roughly 11% of the tested compounds scored in any of these assays. Unless noted, calls come from the whole dose curve; as a rule, active = well fitted curve in the direction sought with a large enough effect; inconclusive = small, poorly fitted or top-dose-only effect, or another doubt; inactive = no such curve, though single readings can be large; an effect the other way counts as inactive or inconclusive. Unless noted, % is set by controls: 0 for no effect and ±100 for the full control effect.

SMILES | Tau ThT inhib | G9a inh | Sfp PPTase inh | Tau FP inhib | FBPA coupling cs | Tau fluor cs
CCOc1cccc(C(=O)NC(=S)Nc2ccc(Cl)cc2C(=O)O)c1 | -16% | 40µM* | 45µM* | -1% | 0 | -5%
N=C1C2=C3Sc4ccccc4N3CCCC2=NN1c1cccc(S(=O)(=O)O)c1 | -19% | ? | 89µM* | -2% | 2 | -15%
Oc1ccc(N=Nc2ccc3c(c2)OCCO3)c2ncccc12 | ? | 11µM* | 1% | 6% | 2 | ?
O=S(=O)(c1ccccc1)c1nc(-c2ccc(F)cc2)oc1N1CCCCCC1 | ? | 13µM* | . | 6% | . | ?
COCCn1c(=O)c(-c2cccs2)nc2cnc(Oc3cccc(Cl)c3)nc21 | . | 12%[12.7 µM] | 5% | . | -8 | .
COc1cc(CN2CCC(C(=O)NCCC(C)C)CC2)ccc1OCc1ccccc1 | . | 50µM* | 10% | . | 1 | .
Cc1cc(C)c[n+](-c2nc3ccccc3nc2C(=C=[N-])C#N)c1 | ? | 3% | 13% | 8% | -2 | 4%
CCOc1cc(/C=N\n2nnnc2N)ccc1O | . | -48% | 3% | . | 0 | .
CC1(C)c2ccccc2N2CCC(=O)NC21/C=C/c1ccco1 (centres undefined) | ? | 40µM* | 40µM* | -4% | 2 | -11%
CCCCOC(=O)n1c(=O)oc2cc(S(=O)(=O)N3CCCCC3)ccc21 | -3% | 10%[12.7 µM] | 11% | 5% | 4 | -5%
CC(C)Cc1cc(C(=O)O)n[nH]1 | -1% | -49%[12.7 µM] | 2% | 1% | 0 | 0%
CCc1nnc(NC(=O)c2nc(S(=O)(=O)Cc3cccc(C)c3)ncc2Cl)s1 | ? | 45µM* | 56µM* | ? | 5 | -29%
CCN(CC(=O)Nc1c(F)cccc1F)C(=O)Cc1ccc2c(c1)CCC2 | . | 10µM* | . | . | . | .
COc1ccccc1CNc1nc(-c2ccc(C(=O)N(C)C)cc2)nc2ccccc12 | . | 5%[0.501 µM] | -11% | . | 7 | .
CCCN1CCN(S(=O)(=O)c2ccc(OC)c(Br)c2)CC1 | -13% | ? | 1% | -7% | 4 | -13%
Oc1[nH]c2ccccc2c1N=Nc1nncc2ccccc12 | . | 13µM* | -25% | 3% | 1 | ?
COc1ccc(-c2csc(Nc3ncccc3C)n2)cc1 | -7% | 18µM* | 4% | -4% | -1 | -2%
Nc1nc(N)c(N=Nc2ccc(Cl)cc2)c(=O)[nH]1 | ? | 2% | 22% | 8% | 4 | -2%
Cc1ccc(SCCc2cc[n+](CC(=O)c3ccccc3)cc2)cc1 | -18% | ? | -1% | -3%[2.34 µM] | -11 | -14%
CCCn1nc(NS(=O)(=O)c2cccc3nonc23)c2cc3ccccc3nc21 | . | 4% | 1% | . | 4 | .
CCOC(=O)C1CCN(c2nc3ccccc3n2CC(=O)c2ccccc2)CC1 | -7% | 27% | 0% | 4% | -3 | -2%
Cc1ccc(S(=O)(=O)NNC(=O)c2ccncc2)cc1[N+](=O)[O-] | . | 50µM* | -4% | . | -2 | .
Cc1ncsc1CCC(=O)N1CCCC(Nc2ccc(C(C)C)cc2)C1 (centres undefined) | . | 50µM* | 20% | . | . | .
Cc1ccccc1CNC(=O)c1c(C)oc2c1C1=NCCN1C=N2 | 3% | 20%[59 µM] | . | -1% | . | 1%
O=C1CN(C(=O)COc2ccc(Cl)cc2)C(c2ccc(F)cc2)c2cc(Br)ccc2N1 (centres undefined) | -7% | 1%[59 µM] | . | -16% | . | -17%
SMILES | Tau ThT inhib | G9a inh | Sfp PPTase inh | Tau FP inhib | FBPA coupling cs | Tau fluor cs
CCOC(=O)c1c(C)oc2nc(C)nc(NCCc3ccc(S(N)(=O)=O)cc3)c12 | 3% | -32%[59 µM] | . | -7% | . | 4%
O=[N+]([O-])c1ccccc1/C=N/N1CCN(Cc2ccccc2)CC1 | . | 40µM* | 8% | . | -1 | .
C/C(=N\Nc1nc(C)cc(C)n1)c1ccc(N2CCOCC2)cc1 | ? | -1% | 6% | 5% | 1 | -2%
Cc1cc([N+](=O)[O-])nn1CC(=O)NCCCN1CCOCC1 | . | -10% | 22% | . | 1 | .
O=C(Nc1cccc(F)c1)C1CCN(S(=O)(=O)c2ccc3[nH]c4c(c3c2)CCCCC4)CC1 | -13% | -47%[59 µM] | . | -2% | . | 28µM*[quencher]
COc1ccc(CCNc2nc(C)nc3c2nnn3Cc2ccccc2)cc1 | . | 24% | -22% | . | 0 | .
CCCC(=O)NNC(=O)CC(=O)Nc1ccccc1C(=O)O | -9% | 50µM* | 22% | -10% | 3 | -13%
COc1cccc(C(=O)NCCc2csc3nc(-c4ccccc4F)nn23)c1OC | -1% | 1%[59 µM] | . | -6% | . | -7%
O=C(c1cscn1)N1CCCC(N2CCN(c3ccc(F)cc3)CC2)C1 (centres undefined) | . | 39% | 19% | . | . | .
C=CCSc1nc2c(c(=O)[nH]c(=O)n2C)n1CC | ? | ? | 14µM* | -14% | 0 | -2%
COCC(=O)Nc1nnc(COc2ccc(Cl)cc2)s1 | -8% | -3%[59 µM] | -2% | 1% | 1 | -14%
CCN(CC)S(=O)(=O)c1cc([N+](=O)[O-])ccc1NNC(=O)Nc1ccc(Cl)c(Cl)c1 | -22% | 7.9µM* | ? | ? | -2 | 7.1µM*[quencher]
COc1ccc(NS(=O)(=O)c2ccc(N3CCCC3)c(NC(=S)Nc3cccc(C)c3C)c2)cc1 | -13% | 1.3µM* | 13µM* | 2% | 2 | -24%
CCN(CC)C(=O)c1sc(NC(=O)c2c(OC)cccc2OC)c(C#N)c1C | ? | 18µM* | -4% | -6% | 0 | -23%
S=C1NC(c2ccccc2)N2C(=S)NC(c3ccccc3)N12 (centres undefined) | -7% | ? | 56µM* | -3% | 0 | 1%
c1ccc(C2=NNC(=NCc3ccc4c(c3)OCO4)SC2)cc1 | ? | 40µM* | -14% | -2% | 0 | -24%
Cc1cccc(N=C2NC(=O)/C(=C/c3cccn3C)S2)c1 | 7.9µM* | . | -14% | 5% | 0 | -29%
Cc1noc(C)c1COc1ccc(C(=O)N2CCN(c3ccccn3)CC2)cc1 | . | 20%[0.501 µM] | . | . | . | .
O=C(Cc1ccc(Cl)cc1Cl)Nc1cccc(S(=O)(=O)Nc2ccccc2F)c1 | ? | 1.6µM* | 8.9µM* | 28µM* | 2 | -18%
O=C(CSc1cccc2cccnc12)N/N=C/c1ccc(O)cc1 | ? | 5% | 18% | 0% | -18 | -7%
COC(=O)CC1=COC2OCC3=CC[C@@H]1C32 (some centres undefined) | -4%[11.5 µM] | . | 34% | 4%[11.6 µM] | 1 | -5%[11.6 µM]
O=C1/C(=C/c2ccccc2)CCC1C1CCCC1 (centres undefined) | ? | 12%[59 µM] | -2% | -1% | 1 | -13%
CCc1c(C)sc2c1CCN(C(=O)Nc1ccc(F)c(Cl)c1)C2c1ccc(F)cc1 (centres undefined) | 6% | 7%[59 µM] | . | ? | . | -13%
Cc1ccc(NNC(=O)c2cc(C(C)(C)C)nn2Cc2ccccc2)cc1 | ? | 3.5µM* | 9% | -11% | -6 | ?
Cc1ccc(C)c(-n2c(-c3csc(C)c3)n[nH]c2=S)c1 | -10% | 0.28µM* | 17% | 14% | -3 | -7%
